# Assay results published in PubChem BioAssay (NCI).
# The panel holds about 83,000 compounds, 20% with a hit somewhere; the sample as a whole holds those more often.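 Note: values are percent growth. 100 is the growth of untreated cells, values between 100 and 0 indicate rising inhibition; between -100 and 0 indicates cell death.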 A number with no mark means an inactive call. Activity calls are given as the source filed them. Rule for the calls: active = growth percent below 10; inactive = the rest.
# Tested on: CCRF-CEM leukemia
# Assay: NCI-60 one-dose screen, 48 h (100 = growth as untreated, 0 = no growth, -100 = all killed)
# Settings: 10 µM
row,Compound,growth
1,Clc1ccc(/C=C2\CCCC3C2=Nc2ccccc2NC3c2ccc(Cl)cc2)cc1 (centres undefined),75.9%
2,CCC(c1ccc(OC)cc1)C(CC)c1ccc(O)c(CN2CCN(C)CC2)c1 (centres undefined),56.9%
3,c1ccc(/C(=N\Nc2ccc3ccccc3n2)c2ccccn2)cc1,-39% (active)
4,O=C(NCCCNS(=O)(=O)c1ccc(Cl)cc1)Nc1ccc(-n2cc(-c3ccncc3)c(-c3ccc(Cl)c(O)c3)n2)cc1,23.5%
5,Nc1ncnc2c1ncn2C1(CO)OCC(O)C(O)C1O (centres undefined),101%
6,CN(C)CCOc1ccc(-c2nc3sccn3c2-c2ccnc(S(C)(=O)=O)n2)cc1,91%
7,COc1cc(/C=C2\CCCC3=C2NC(N)=NC3c2cc(OC)c(OC)c(OC)c2)cc(OC)c1OC (centres undefined),2.89% (active)
8,O=[N+]([O-])c1cccc(/C=N/NC(=S)NC23CC4CC(CC(C4)C2)C3)c1,86.2%
9,COc1ccc2c(c1)OC(N)=C(C#N)C2c1cc(OC)c(OC)c(OC)c1 (centres undefined),7.72% (active)
10,S=C(NCc1ccccc1)NCc1ccccc1,95.9%
11,CC(=O)OC1C=CC(OC(C)=O)O1 (centres undefined),76.6%
12,Cc1ccc(Cl)cc1NC(=O)CCl,28.4%
13,COc1cc2cc(Oc3ccc(NC(=O)c4cccc(C(F)(F)F)c4)cc3)c(C)nc2cc1OC,25.9%
14,COC(=O)C1(O)NC(=C(C#N)C#N)C(C#N)=C1C(=O)c1ccc(OC)c(OC)c1 (centres undefined),92.1%
15,COc1ccc(-c2onc(N)c2-c2cc(OC)c3c(c2)OCO3)cc1,14.5%
16,NC(N)=N/N=C(\c1ccccc1)C(O)c1ccccc1 (centres undefined),92.7%
17,COc1cc2cc(Oc3ccc(NC(=O)c4ccccc4)cc3)c(C)nc2cc1OC,101%

row,Compound,growth
1,CS(=O)(=O)c1nccc(-c2c(-c3cccc(OCc4ccc(F)cc4)c3)nc3sccn23)n1,50%
2,CCOC(=O)c1cc(C(=O)c2ccc(F)cc2F)n2ccccc12,84.7%
3,O=C(N/N=C/c1ccc(Cl)cc1)c1ccccc1Nc1cccc(C(F)(F)F)c1,69.7%
4,CC(C)N(CCOc1ccc(-c2nc3sccn3c2-c2ccnc(S(C)(=O)=O)n2)cc1)C(C)C,76.4%
5,CN(C)CCCOc1ccc(NC2=C(Cl)C(=O)C(Nc3ccc(OCCCN(C)C)cc3)=C(Cl)C2=O)cc1,-31.2% (active)
6,COc1cccc(C2C(C#N)=C(N)Oc3cc(N)ccc32)c1 (centres undefined),11.4%
7,Cc1ccc(NCCN(C)CC(C)O)c2c(=O)c3ccccc3sc12 (centres undefined),31.3%
8,CC(C)N(CCOc1cccc(-c2nc3sccn3c2-c2ccnc(S(C)(=O)=O)n2)c1)C(C)C,81%
9,NC(=O)c1cccc(-n2ccc3cc(NC(=O)Nc4ccc(Cl)c(C(F)(F)F)c4)ccc32)n1,62.5%
10,COc1cccc(-c2nc3sccn3c2-c2cccc(S(C)(=O)=O)c2)c1,98.2%
11,COc1ccc(Cl)cc1Nc1nc(C(F)(F)F)ccc1C(=O)N/N=C/c1ccc(Cl)cc1,1.78% (active)
12,CCOc1ccccc1/C=N\N=C\c1ccccc1O,71.6%
13,CN(C)c1ccc(/C=N/NC(=O)c2ccccc2Nc2cccc(C(F)(F)F)c2)cc1,53.4%
14,COc1cc2cc(Oc3ccc(NC(=O)Nc4cccc(C(F)(F)F)c4)cc3)c(C)nc2cc1OC,6.41% (active)
15,O=C(Nc1cc(Cl)cc2c1-c1ccc(Cl)cc1C2O)C(Cl)Cl (centres undefined),69.1%
16,C/C(=N\O)c1ccc(NC(=O)CSc2nnc(-c3ccccc3)n2-c2ccccc2)cc1,92%
17,CCN(CC)CCCOc1cccc2c1C(=O)c1cccc(OCCCN(CC)CC)c1C2=O,25%
